Assay [1] concerns DLD1. Put plainly: cell viability (CellTiter-Glo) relative to plate median (fraction of plate median); higher = more viable cells. The conditions noted are these: 5 µM; treatment time 24 h; reporter: 7TFP. The essentials: (§1)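 Library compounds, at a final 5 µM, stayed on reporter cells for 24 h. The cells were colorectal cancer lines stably transduced with lentiviral TCF/Wnt firefly luciferase reporters, seeded in 384-well plates 24 h before dosing. Firefly luciferase or CellTiterGlo luminescence from parallel plates was normalised to the plate median in webcellHTS2 (additive, no log transformation), and two independent replicates were averaged.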
A general note: Cellular ATP, detected with luciferase, serves as a proxy for viable cell number.

The subject of a further assay is HCT116. Described as above. The conditions noted are these: 5 µM; treatment time 24 h; reporter: TCF4/Wnt. The essentials: as §1
The subject of assay [2] is SW480. The assay is described as above. The following applies: 5 µM; treatment time 24 h; reporter: 7TFP. Put shortly: as §1
Assay [3] has as its system DLD1. Put plainly: TCF/Wnt firefly luciferase reporter signal relative to plate median (fraction of plate median); higher = higher Wnt reporter signal. The following applies: 5 µM; treatment time 24 h; reporter: 7TFP. The essentials:
as §1
In general terms: Reporter assays use an easily measured gene product as a stand-in for the process of interest.

The subject of assay [4] is SW480. The assay is described as above. The conditions noted are these: 5 µM; treatment time 24 h; reporter: 7TFP. The essentials:
as §1

Each structure is given as a SMILES string. ± gives the standard deviation of the averaged measurements.

As to `CCCCC(CC)CN1CN(CC(CC)CCCC)CC(C)(N)C1` (stereo not given), the values for the cell viability with DLD1 [1], with HCT116 and in the assay with SW480 [2] were 0.96 ± 0.071, 0.988 ± 0.032 and 0.985 ± 0.0028, respectively. Also, the “TCF/Wnt firefly luciferase reporter signal” value in the assay on DLD1 [3] worked out at 1.01 ± 0.048; in the assay with SW480 [4] it was 0.997 ± 0.018.
For `NNC(=O)c1ccncc1`, in that order: 0.952 ± 0.018, 0.959 ± 0.049, 0.984 ± 0.051, 0.8925 ± 0.00071 and 1.03 ± 0.028.
For `CCOC(=O)[C@H](CCc1ccccc1)N[C@@H](C)C(=O)N1[C@H](C(=O)O)C[C@@H]2CCC[C@@H]21`, in that order: 1.11 ± 0.17, 1.08 ± 0.014, 1.1 ± 0.042, 1.06 ± 0.035 and 1.06 ± 0.1.
For `CCOC(=O)c1ccc(N)cc1` the same measures were 1 ± 0.05, 0.903 ± 0.076, 1.005 ± 0.0071, 0.9395 ± 0.0092 and 0.897 ± 0.09.
For the compound `Oc1ccc(Cl)c2cccnc12`, the values for the cell viability with DLD1 [1], in the assay with HCT116 and in the assay on SW480 [2] were 1.025 ± 0.0071, 0.988 ± 0.032 and 1.02 ± 0.021, respectively. Moreover, the “TCF/Wnt firefly luciferase reporter signal” value came to 0.935 ± 0.069 with DLD1 [3] and 1.09 ± 0.042 with SW480 [4].
For `CN(C/C=C/C#CC(C)(C)C)Cc1cccc2ccccc12` the same measures were 1.04 ± 0.18, 1.04 ± 0.014, 1.03 ± 0.035, 1.21 ± 0.042 and 1.07 ± 0.2.
For `C[C@@]12C[C@@]3(O)O[C@@H](O1)[C@]1(COC(=O)c4ccccc4)[C@H]3C[C@@]12O[C@@H]1O[C@H](CO)[C@@H](O)[C@H](O)[C@H]1O`, in that order: 1.06 ± 0.014, 0.887 ± 0.12, 1.015 ± 0.0071, 0.941 ± 0.052 and 1.01 ± 0.21.
For `C[C@]12CC[C@@H]3c4ccc(OS(=O)(=O)O)cc4CC[C@H]3[C@@H]1CCC2=O` the same measures were 1.03 ± 0.035, 1.12 ± 0.014, 1 ± 0.014, 1.24 ± 0.21 and 1.23 ± 0.028.
In the case of `O=C1C=C(O)C(=O)c2ccccc21`, the cell viability with DLD1 [1] stood at 1.025 ± 0.0071; in the assay with HCT116 it was 1.06 ± 0.035; with SW480 [2], 1.02 ± 0.047. For the same compound, the “TCF/Wnt firefly luciferase reporter signal” value is 0.947 ± 0.09 in the assay with DLD1 [3] and 0.985 ± 0.11 in the assay with SW480 [4].
For `O=c1c(-c2ccc(O)cc2)coc2cc(O)cc(O)c12`, in that order: 1.09 ± 0.021, 1.03 ± 0.05, 1.06 ± 0.021, 1.065 ± 0.0071 and 1.12.
For `COC(=O)C1=C(C)NC(C)=C(C(=O)OCC(C)C)C1c1ccccc1[N+](=O)[O-]` (stereo not given) the same measures were 0.869 ± 0.11, 1 ± 0.041, 0.905 ± 0.071, 0.961 ± 0.24 and 0.923 ± 0.037.
For `CC(=O)Nc1ccc(O)cc1` the same measures were 0.935 ± 0.028, 0.948 ± 0.14, 0.996 ± 0.02, 0.923 ± 0.12 and 1.05 ± 0.071.
Regarding `Cc1cccc(Nc2ccccc2C(=O)O)c1C`, the cell viability with DLD1 [1] was found to be 1.03 ± 0.1; in the assay on HCT116, 1 ± 0.038; in the assay with SW480 [2], 1.07 ± 0.014. In addition, the “TCF/Wnt firefly luciferase reporter signal” value in the assay on DLD1 [3] was 0.927 ± 0.052; with SW480 [4], 1.01 ± 0.089.
For `CC(C)CCC[C@@H](C)C1CC[C@H]2[C@@H]3CCC4CC(=O)CC[C@]4(C)[C@H]3CC[C@]12C` (stereo not given in full), in that order: 0.999 ± 0.016, 1.01 ± 0.031, 1.02 ± 0.021, 0.955 ± 0.045 and 0.97 ± 0.071.
For `C#C[C@]1(O)CC[C@H]2[C@@H]3CCc4cc(OC)ccc4[C@H]3CC[C@@]21C`, in that order: 0.952 ± 0.011, 1.02 ± 0.021, 0.986 ± 0.0085, 0.981 ± 0.15 and 0.944 ± 0.059.
For `Cc1ccc(C(=O)c2ccc(CC(=O)O)n2C)cc1`, in that order: 0.981 ± 0.098, 1.01 ± 0.023, 1 ± 0.053, 1.07 ± 0.05 and 1.06 ± 0.064.
For `C[C@H]1c2cccc(O)c2C(=O)C2=C(O)[C@]3(O)C(=O)C(C(N)=O)=C(O)[C@@H](N(C)C)[C@@H]3[C@@H](O)[C@@H]21`, the cell viability with DLD1 [1] was determined as 0.942 ± 0.096; in the assay on HCT116, 0.964 ± 0.033; in the assay with SW480 [2], 0.975 ± 0.0028. Moreover, the “TCF/Wnt firefly luciferase reporter signal” value with DLD1 [3] amounted to 0.967 ± 0.23; with SW480 [4] it was 1.03 ± 0.18.
For `CC(C)=CCc1c2c(c3occ(-c4ccc(O)c(O)c4)c(=O)c3c1O)C=CC(C)(C)O2` the same measures were 0.997 ± 0.033, 1.04 ± 0.067, 1.03 ± 0.028, 0.996 ± 0.077 and 1.02 ± 0.021.
For `Nc1nc(N)c2nc(-c3ccccc3)c(N)nc2n1` the same measures were 0.843 ± 0.047, 0.898 ± 0.0042, 0.956 ± 0.037, 1.11 ± 0.085 and 1.05 ± 0.028.
For `CCCCOC(=O)c1ccc(N)cc1` the same measures were 1.02 ± 0.054, 0.942 ± 0.023, 0.961 ± 0.021, 0.936 ± 0.027 and 1.03 ± 0.083.
As to `COc1ccc(CN(CCN(C)C)c2ccccn2)cc1`, the cell viability in the assay with DLD1 [1] turned out to be 1.07 ± 0.057; with HCT116, 1.01 ± 0.14; in the assay on SW480 [2] it was 1.08 ± 0.021. Further, the “TCF/Wnt firefly luciferase reporter signal” value with DLD1 [3] came out at 0.96 ± 0.071; in the assay on SW480 [4], 1.13 ± 0.014.
For `COC(=O)C[C@H]1C(C)(C)C(=O)[C@@H]2CC3=C4CC(=O)O[C@@H](c5ccoc5)[C@]4(C)CC[C@@H]3[C@@]1(C)C2=O`, in that order: 1.01 ± 0.016, 1.01 ± 0.014, 1.035 ± 0.0071, 0.924 ± 0.0028 and 1.03 ± 0.035.
For `COc1cc(OC)c2c(=O)c(O)c(-c3ccc(OC)c(OC)c3)oc2c1` the same measures were 0.981 ± 0.055, 1 ± 0.024, 1.01 ± 0.021, 0.899 ± 0.1 and 0.887 ± 0.17.
For `O=C([O-])[C@H]1/C(=C/CO)O[C@@H]2CC(=O)N21.[Li+]`, in that order: 1.045 ± 0.0071, 1.04 ± 0.064, 1.02 ± 0.049, 1.04 ± 0.092 and 1.125 ± 0.0071.
Consider `C=C(CC[C@@H](C(=O)O)[C@H]1CC[C@@]2(C)C3=C(CC[C@]12C)[C@@]1(C)CC[C@H](O)C(C)(C)[C@@H]1CC3)C(C)C` [Eburicoic acid], for which the cell viability was 0.994 ± 0.052 in the assay on DLD1 [1], 0.923 ± 0.15 in the assay with HCT116 and 1.01 ± 0.03 in the assay with SW480 [2]. Besides, the “TCF/Wnt firefly luciferase reporter signal” value in the assay with DLD1 [3] turned out to be 0.878 ± 0.023; in the assay with SW480 [4] it was 0.983 ± 0.013.
For `CC(=O)O[C@@H]1C[C@H]2C(C)(C)[C@H](O)C[C@H](O)[C@]2(C)[C@H]2CC[C@@]3(C)[C@H](c4ccoc4)OC(=O)[C@H]4O[C@]43[C@@]21C`, in that order: 0.9065 ± 0.005, 0.942 ± 0.012, 0.977 ± 0.0014, 1 ± 0.11 and 0.892 ± 0.033.
For `CC1(C)CC2C1CC[C@]1(C)CCC3C(C(=O)O)CC(=O)O[C@@]32C1` (stereo not given in full) [3-HYDROXY-4-(SUCCIN-2-YL)-CARYOLANE delta-LACTONE], in that order: 1.01 ± 0.088, 0.9705 ± 0.00071, 0.962 ± 0.035, 1.07 ± 0.085 and 0.986 ± 0.021.
`C[C@H](CCC(=O)O)[C@H]1CC[C@H]2[C@@H]3CC[C@@H]4C[C@H](O)CC[C@]4(C)[C@H]3CC[C@]12C`: the cell viability with DLD1 [1] was 1.11 ± 0.11; in the assay with HCT116 it was 1.17 ± 0.15; in the assay on SW480 [2], 1.04 ± 0.028. The “TCF/Wnt firefly luciferase reporter signal” value with DLD1 [3] worked out at 1.21 ± 0.11; with SW480 [4], 1.16 ± 0.014.
For `CN(C)c1ccc(C(=C2C=CC(=[N+](C)C)C=C2)c2ccc(N(C)C)cc2)cc1` the same measures were 0.703 ± 0.016, 0.381 ± 0.17, 0.679 ± 0.013, 0.529 ± 0.091 and 0.465 ± 0.012.
For `NC1=NCCN1CC(=O)O` the same measures were 0.897 ± 0.036, 1.03 ± 0.072, 0.976 ± 0.0014, 1.06 ± 0.094 and 0.985 ± 0.016.

The values above are taken from the supplement of paper PMC6522484.
